Screening results deposited in PubChem by National Center for Advancing Translational Sciences (NCATS).
Shown are actives, neighbours in structure and some others; about 12% of the full set was active somewhere.
L3MBTL1 block – blocks human L3MBTL1; Q9Y468; AlphaScreen L3MBTL1–H3K9me1 peptide binding; Potency, µM (series often up to 57.1 µM), for the others: top-dose activity, negative = inhibition, usual class: inhibitors; 230,000 compounds, 0.66% hits; also: % is scaled to controls: 0 for no effect and ±100 for the full control effect; nearly all actives have a fitted effect of over 60% in size
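First, the protein-peptide complex forms for 30 min at room temperature (L3MBTL1 50 nM, biotinylated H3K9me1 peptide 75 nM). Next, compounds are pin-transferred and incubated 30 min. Finally, AlphaScreen beads are added and read after 30 min.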
HP1b chromo inh – blocks HP1-beta chromodomain binding to methylated histone tails. P83916. AlphaScreen HP1-beta / biotin-H3K9me3 peptide binding. Potency, µM (highest dose often 114 µM), without a hit: at the highest dose activity change, negative = inhibition, usual class: inhibitors. 390,000 compounds, 0.56% hits. AID 540317; also: nearly all actives have a fitted effect of over 70% in size
Target sequence (P83916 whole entry, looked up): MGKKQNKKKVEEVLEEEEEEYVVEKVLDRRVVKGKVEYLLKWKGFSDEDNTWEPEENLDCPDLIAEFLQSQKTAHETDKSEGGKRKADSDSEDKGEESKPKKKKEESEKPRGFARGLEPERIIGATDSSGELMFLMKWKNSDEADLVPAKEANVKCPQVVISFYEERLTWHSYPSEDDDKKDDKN
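Compound inhibition of the preformed complex between 50 nM HP1-beta and 50 nM biotinylated H3K9me3 peptide was read by AlphaScreen. Buffer was PBS pH 7.4 with 0.01% Tween-20. Incubations ran 30 min at room temperature, with 10 ug/mL donor/acceptor beads.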
G9a inh – inhibitors of human histone lysine methyltransferase G9a | G9a H3K9 monomethylation, AlphaScreen, 2 h | Potency, µM (doses to about 102 µM), inactives show top-dose activity, negative = inhibition, usual class: inhibitors | 350,000 compounds, 8.8% hits; also: % is scaled to controls: 0 for no effect and ±100 for the full control effect; nearly all actives have a fitted effect of over 75% in size
Target sequence (Q96KQ7 913-1193 limits assumed): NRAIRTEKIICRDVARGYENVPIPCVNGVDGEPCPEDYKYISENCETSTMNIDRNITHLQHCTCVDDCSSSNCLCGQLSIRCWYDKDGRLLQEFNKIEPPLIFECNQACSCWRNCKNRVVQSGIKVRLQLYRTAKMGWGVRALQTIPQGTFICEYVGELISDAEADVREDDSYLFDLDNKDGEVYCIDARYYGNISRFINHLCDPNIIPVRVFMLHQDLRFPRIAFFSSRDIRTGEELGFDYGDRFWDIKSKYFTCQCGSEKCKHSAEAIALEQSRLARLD
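Readings reflect AlphaScreen signal from monomethyl-H3K9 antibody detection. HMT at 20 nM; substrate b-H3K9 500 nM; cofactor SAM 20 uM; 2 h RT reaction; compounds tested as titrations in qHTS with 15 min preincubation.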
JMJD2A Tudor inh – JMJD2A Tudor domain (human) inhibition. O75164. AlphaScreen JMJD2A-Tudor / H3K4me3 peptide binding. Potency, µM (highest dose often 114 µM), inactives show at the highest dose activity change, negative = inhibition, hits mostly inhibitors. 390,000 compounds, 4.4% hits. AID 504339; also: % is scaled to controls: 0 for no effect and ±100 for the full control effect; nearly all actives have a fitted effect of over 50% in size
Sfp PPTase inh – blocks B. subtilis Sfp PPTase activity | Potency, µM, for inactives: largest response in the series, negative = inhibition, usual class: inhibitors | 310,000 compounds, 3.5% hits | Biochemical Sfp PPTase activity, qHTS;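 also: the enzyme is Sfp with the accession as filed and its product quenches rhodamine fluorescence; 0% = enzyme reaction without inhibitor and -100% = no enzyme wells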
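Step 1, compound plus 15 nM Sfp-PPTase, 15 min, room temperature. Step 2, add rhodamine-CoA (5 uM) and BHQ-2-YbbR (12.5 uM). Step 3, read 525/598 nm fluorescence at 0 and 30 min.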
BAZ2B block – BAZ2B (human) inhibition. Potency, µM (titrated, usually from 114 µM), inactives show at the top dose activity change, negative = inhibition, most hits filed as inhibitors. AlphaScreen BAZ2B-H3K14Ac peptide displacement. AID 504333. 360,000 compounds, 4.4% hits; also: % is scaled to controls: 0 for no effect and ±100 for the full control effect; nearly all actives have a fitted effect of over 60% in size
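BAZ2B (50 nM) with biotin-H3(5-23)K14Ac peptide (50 nM) in PBS pH 7.4, 0.01% Tween-20, preformed 30 min, then compound 30 min at room temperature; top concentration 110uM. AlphaScreen streptavidin donor/nickel chelate acceptor beads (10 ug/mL final), 20 min dark, signal read.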
Active calls of the source: *; ? = inconclusive; . = no result given; ! = a repeat was not active; [ ] = dose if it differs, or a comment. Calls follow the shape of the dose curve; as a rule, active = well fitted curve in the direction sought with a large enough effect; inconclusive = small, poorly fitted or top-dose-only effect, or another doubt; inactive = no such curve, though single readings can be large; an effect the other way counts as inactive or inconclusive. Potency is read from the fitted curve at half-maximal effect.

SMILES	L3MBTL1 block	HP1b chromo inh	G9a inh	JMJD2A Tudor inh	Sfp PPTase inh	BAZ2B block
CCN(CC)S(=O)(=O)c1ccc2nc(CCl)[nH]c2c1	-1.0%	64.3%	50.1µM*	-23.8%	11.4%	-18.6%
COc1ccc(-c2cn(-c3ccc(C)cc3)c(=O)n2CC(=O)Nc2cccc(F)c2)cc1	.	-19.1%	?	79.4µM*	7.8%	?
CC(C)C(C)NC(=O)COC(=O)c1cccc(C(=O)OCC(=O)NC(C)C(C)C)n1 (configuration not stated)	35.1%	29.3%	10µM*	?	1.5%	?
Cc1ccc(Cn2ccnc2SCC(=O)Nc2ccc3c(c2)OCCO3)cc1	.	0.6%[57 µM]	?	?	.	?
O=C(CCl)Nc1ccc(-c2ccccc2)cc1	-14.1%	72.0%	-0.1%	-10.5%	19.0%	3.3%
CC(C)c1cc[n+](-c2nc([O-])sc2C=O)cc1	-0.7%	19.8%	?	35.5µM*	39.8µM*	79.4µM*
Oc1c(C(c2ccccc2)N2CCCC2)sc2nc(-c3ccco3)nn12 (configuration not stated)	.	16.5%	4.6%[59 µM]	-13.0%	.	?
Cc1nnc(SCC(=O)N(CC(C)C)c2c(N)n(Cc3ccccc3)c(=O)[nH]c2=O)n1N	2.8%	12.4%	10µM*	-8.8%	.	-2.4%
Cc1ccc(S(=O)(=O)N2CCC(C(=O)Nc3nnc(-c4ccco4)s3)CC2)cc1	.	-7.0%	-8.6%[12.7 µM]	-16.0%	-0.5%	?
Cc1ccc2nc(SCC(=O)c3c(N)n(C4CC4)c(=O)[nH]c3=O)[nH]c2c1	0.5%	?	17.8µM*	-8.3%	.	-4.8%
O=C(CSc1oc(-c2ccco2)nc1S(=O)(=O)c1ccc(F)cc1)NCC1CCCO1 (configuration not stated)	-22.0%[11.4 µM]	2.9%	?	-16.6%	-11.8%	11.0%
Cc1ccc2nc(SCC(=O)c3ccc(O)cc3O)[nH]c2c1	25.7%	31.3%	.	1.0%	50.1µM*	-23.4%
Cc1cc2c(cc1S(=O)(=O)Nc1ccc(C(C)C)cc1)OCCN2C	-18.3%	40.4%	-20.7%[59 µM]	-15.5%	.	?
COc1ccc(-c2csc3ncnc(N4CCN(c5ccccc5OC)CC4)c23)cc1	.	?	44.7µM*	?	-2.9%	-35.2%
Cc1ccc(S(=O)(=O)NC(C)C(=O)NC2CC2)cc1 (configuration not stated)	.	27.6%	79.4µM*	-1.1%	-2.5%	-3.8%
C[C@H](NC(=O)c1cc2c(cn1)[nH]c1ccccc12)C(=O)O	.	28.2µM*	1.41µM*	44.7µM*	8.91µM*	50.1µM*
Cc1cccc(-c2n[nH]c(=S)n2Cc2ccccc2)c1	-2.2%	8.9%	0.708µM*	39.8µM*	79.4µM*	-31.3%
Fc1ccc(Nc2ncnc3ccccc23)cc1	-0.7%	34.5%	56.2µM*	-6.1%	-1.4%	-33.4%
N#CCCN1CCN(S(=O)(=O)c2ccc3c(c2)CCC3)CC1	5.4%	41.6%	10.0%[12.7 µM]	-15.4%	.	12.1%
COc1cccc(/C=N/NC(=O)c2cc(-c3ccccn3)nc3ccccc23)c1O	-26.7%	-6.1%[57 µM]	42.7%[12.7 µM]	56.2µM*	.	-29.9%
COC(=O)c1[nH]c(C)c(/C(O)=C2\C(=O)C(=O)N(CCN3CCOCC3)C2c2cccnc2)c1C (configuration not stated)	0.1%[11.4 µM]	12.1%	?	22.4µM*	-0.1%	-3.9%
O=C(Cc1ccccc1)Nc1ccc(N2CCCCC2)cc1	.	31.8%	28.2µM*	-23.7%	7.0%	-23.9%
CCOC(=O)Cc1ccc(NC(=O)N2CCC(CN3CCCCCC3)CC2)cc1	.	4.1%	?	-28.7%	.	-9.3%
O=c1[nH]cc(N2CCCCCC2)c(=O)[nH]1	.	50.2%	50.1µM*	-1.3%	-3.7%	0.7%
COc1cccc(C(=O)c2sc(Nc3ccc(C)cc3C)c(S(=O)(=O)c3ccccc3)c2N)c1	.	22.1%	-4.9%[59 µM]	-20.5%	.	-29.6%
SMILES	L3MBTL1 block	HP1b chromo inh	G9a inh	JMJD2A Tudor inh	Sfp PPTase inh	BAZ2B block
Cc1cc[n+](CC[n+]2ccc(C)cc2)cc1	4.7%	24.8%	14.9%[12.7 µM]	-18.3%	.	-8.1%
CC(=O)C1=C(c2ccc(F)cc2)N(C(C)=O)n2c(nnc2C2CCCCC2)S1	.	35.6%	1.4%[59 µM]	9.4%	.	-0.1%
NC(=S)NN=C1C2CC3CC(C2)CC1C3	7.0%	-24.0%	14.1µM*	-17.0%	31.6µM*	-11.2%
CCOc1ccc(Nc2oc(-c3ccco3)nc2C#N)cc1	-6.6%	-2.9%	-43.2%[59 µM]	-21.5%	-3.1%	-37.4%
COc1ccc(OC)c(-c2cc(C(=O)Nc3cnn(Cc4ccc(Cl)cc4Cl)c3)no2)c1	.	16.0%	-39.7%[59 µM]	-4.8%	.	1.0%
CNCCOc1ccc(Cl)c(Cl)c1	4.5%	?	39.8µM*	3.16µM*	-19.0%	-33.4%
COc1cc(OC)cc(C(=O)NCc2ccc3c(c2)CCN3C(=O)c2ccccc2)c1	.	24.3%	2.0%[59 µM]	-5.7%	.	-4.6%
Cc1ccc2c(c1)cc1c(=O)n(Cc3ccc(Cl)cc3)nc(C)n12	.	20.5%	4.1%[59 µM]	-10.1%	.	-2.4%
COC(=O)C1=C(C)NC(=O)/C1=C\c1cccs1	.	3.7%	-19.9%	-24.7%	16.7%	-4.9%
CC(=O)c1cccc(Nc2nc(-c3ccccc3)nc3ccccc23)c1	0.7%	1.9%	50.1µM*	-22.4%	-25.1%	-1.0%
Cc1ccc(-c2n[nH]c(=S)n2Cc2ccccc2)cc1	.	10.7%	1.58µM*	39.8µM*	5.2%	-26.7%
OCCN(Cc1cccnc1)Cc1ccccn1	.	43.1%	.	50.1µM*	.	.
CCN(/N=C/c1ccc(Cl)cc1)c1cc(=O)n(C)c(=O)[nH]1	-7.1%	8.9%	-1.3%[59 µM]	39.8µM*	-7.4%	0.6%
CN1CCN(c2oc(-c3ccco3)nc2S(=O)(=O)c2ccccc2)CC1	-6.0%	27.7%	?	-8.9%	-1.1%	3.2%
Cc1noc(C)c1C(=O)N1CCC2(CC1)CCN(C(c1ccccc1)c1ccccc1)CC2	.	.	-6.7%[12.7 µM]	.	5.3%	.
CC1CCCCN1CC(=O)Nc1ccc(Oc2ccccc2)cc1 (configuration not stated)	.	49.4%	-5.6%	-9.0%	0.7%	1.1%
Oc1cccc(NC(=S)Nc2ccccc2)c1	.	31.5%	50.1µM*	-15.2%	-4.3%	-7.7%
Cc1cccc(NC(=O)N2CCC(CN3CCCCCC3)CC2)c1C	.	11.9%	?	-25.4%	.	-1.8%
Cc1ccc(C)c(NC(=O)Cn2cc(C(=O)c3ccncc3)c(=O)c3cc(F)ccc32)c1	.	20.2%[57 µM]	-2.3%[59 µM]	-8.0%	.	-18.3%
CN1CCN(CCCN2c3ccccc3Sc3ccc(C(F)(F)F)cc32)CC1	-5.0%	?	15.8µM*!	?	?	35.5µM*
Cc1cc2cc3c(cc2nc1SCc1ccc(C(=O)O)cc1)OCCO3	-4.2%	19.2%	50.1µM*	-32.9%	-15.0%	?
CCc1ccc(OCC(=O)Nc2ncn[nH]2)c(Br)c1	.	47.3%	-17.8%[59 µM]	-6.0%	.	89.1µM*
CC(C)C[C@H](NC(=O)[C@H](Cc1ccccc1)NC(=O)[C@@H]1CCCN1C(=O)[C@H](CC(=O)O)NC(=O)[C@@H]1CCC(=O)N1)C(=O)N[C@@H](CCCN=C(N)N)C(=O)N[C@@H](Cc1ccccc1)C(N)=O	.	.	.	.	12.7%	.
Cc1sc(NC(=O)CCC(=O)O)c(C(N)=O)c1-c1ccccc1	5.1%	?	10µM*	?	35.5µM*	-1.3%
